Compounds with a hit are over-represented: about 0.53% of the library has one in this group of screens.
IL2 activator: activators of IL-2; AID 652025; activation, % (series mostly up to about 46 µM); IL-2 activation reporter assay, cell-based qHTS; stimulated with anti-CD3/CD4/CD28 beads; in transgenic mouse T cells; hit rate 0.065% among 360,000; in the data active = activation above about 50%; inconclusive = mostly about 30% to 49%; note: 0% is about no effect
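Quantitative HTS in unstimulated transgenic mouse T cells, with memory T cells as non-tolerant control and PMA/ionomycin as tolerance-bypass control. Compound pretreatment lasted 60 minutes before 18 h bead stimulation; EGFP/DsRed fluorescence read.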
PKM2 act: activators of human pyruvate kinase M2; hit rate 0.34% among 260,000; AID 1631; purified PKM2, Kinase-Glo ATP luminescence, activation; response scale: 0% is enzyme alone, no compound; Potency, µM (top dose mostly 57.5 µM), inactives show at the highest dose activation, usual class: activators; P14618; note: potency is the fitted concentration of half-maximal effect; % is set by controls: 0 for no effect and ±100 for the full control effect; nearly all actives have a fitted effect of over 55% in size
Target sequence (P14618 whole entry, looked up): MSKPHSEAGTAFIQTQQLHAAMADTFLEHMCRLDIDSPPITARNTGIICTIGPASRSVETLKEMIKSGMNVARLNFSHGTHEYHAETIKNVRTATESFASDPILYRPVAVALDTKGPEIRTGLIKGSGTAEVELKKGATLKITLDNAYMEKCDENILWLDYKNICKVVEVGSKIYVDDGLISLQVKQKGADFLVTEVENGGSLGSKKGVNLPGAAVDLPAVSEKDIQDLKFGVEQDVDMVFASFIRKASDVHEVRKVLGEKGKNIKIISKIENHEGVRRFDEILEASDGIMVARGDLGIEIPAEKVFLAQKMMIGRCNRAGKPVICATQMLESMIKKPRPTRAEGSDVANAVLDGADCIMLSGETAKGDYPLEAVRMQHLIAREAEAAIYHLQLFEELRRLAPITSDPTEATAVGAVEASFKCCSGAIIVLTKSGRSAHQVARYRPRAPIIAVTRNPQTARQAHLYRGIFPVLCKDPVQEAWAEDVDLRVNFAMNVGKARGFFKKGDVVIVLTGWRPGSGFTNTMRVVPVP
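ATP formation by purified human PK-M2, quantified via coupled luciferase luminescence after 1 h at room temperature with 0.1 mM ADP and 0.5 mM PEP final.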
Vif-APOBEC3G blk: inhibitors of Vif-APOBEC3G interaction; hit rate 0.076% among 410,000; AID 602310; HeLa A3G-eYFP + Vif (tagged APOBEC3G with the HIV-1 protein that degrades it), YFP fluorescence, overnight; Potency, µM (highest dose often 46.1 µM), without a hit: at the top dose activity, negative = active, actives largely listed as inhibitors; note: potency is the fitted concentration of half-maximal effect; % is set by controls: 0 for no effect and ±100 for the full control effect; nearly all actives have a fitted effect of over 60% in size
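HeLa cells stably expressing Vif and C-terminally eYFP-tagged A3G, seeded overnight at 37 deg C, then exposed to compound by pintool overnight at 37 deg C. Rise in yellow fluorescence (Ex 488/Em 500-530, Acumen) marks blocked Vif-driven A3G degradation.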
Vif-APOBEC3F blk: inhibitors of Vif-A3F interaction; HeLa A3F-eYFP + Vif (tagged APOBEC3F with the HIV-1 protein that degrades it), YFP fluorescence increase; Potency, µM (series often up to 46.1 µM), for the others: top-dose activity, negative = active; hit rate 0.2% among 390,000; AID 602313; note: potency is the fitted concentration of half-maximal effect; % of control where 0% means no effect; nearly all actives have a fitted effect of over 65% in size
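HeLa cells stably expressing A3F-eYFP plus Vif, plated and incubated overnight at 37 deg C, then exposed to compounds overnight at 37 deg C. Blocked degradation read as raised yellow fluorescence (Ex 488/Em 500-530).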
HeLa viability: reduces HeLa cell viability in PKM2 activator counter-screen. shares compounds with PKM2 act. 230 tested, under 10 active. AID 1898. activity change, negative = cytotoxicity, % at 57.5 µM. HeLa viability, CellTiter-Glo ATP luminescence, 24 h; note: % of control where 0% means no effect
An asterisk follows results filed as active; ? = inconclusive; nt = no result shown. Unless noted, calls come from the whole dose curve; as a rule, active = well fitted curve in the direction sought with a large enough effect; inconclusive = small, poorly fitted or top-dose-only effect, or another doubt; inactive = no such curve, though single readings can be large; an effect the other way counts as inactive or inconclusive.

SMILES	IL2 activator	PKM2 act	Vif-APOBEC3G blk	Vif-APOBEC3F blk	HeLa viability
CCOc1ccc(C(=O)N2CCN(Cc3ccccc3)CC2)cc1	1	5.6µM*	0%	0%	0
Cc1ccc(Cn2ncc3c4sc(C)cc4n(C)c3c2=O)cc1	nt	nt	nt	nt	-2
COc1ccc(N2CCN(Cc3nc4scc(-c5ccccc5)c4c(=O)[nH]3)CC2)cc1	0	13%	-1%	-22%	nt
O=S(=O)(NCCCCCNS(=O)(=O)c1c(F)cccc1F)c1ccc2c(c1)OCCO2	0	nt	1%	-4%	-2
COc1ccc(NC(=O)CSC2=Nc3ccccc3C3=NC(CC(=O)NCc4ccco4)C(=O)N23)cc1 (stereo unspecified)	nt	nt	-3%	0%	nt
COc1ccc(-n2nc(C(=O)N3CCN(c4cccc(C)c4C)CC3)c3c4ccccc4n(C)c3c2=O)cc1Cl	nt	nt	4%	1%	nt
C[C@H]1CN(S(=O)(=O)c2ccc3c(c2)OCCO3)CCN1S(=O)(=O)c1c(F)cccc1F	1	nt	4%	4%	4
COc1ccc(C)cc1NC(=O)Cn1c(=O)c(C(F)(F)F)nc2ccccc21	nt	nt	1%	0%	nt
CN1/C(=C\C(=O)Nc2ccc(Cl)cc2)C(C)(C)c2ccccc21	0	3%	3%	?	nt
COC(=O)c1c(NC(=O)CCc2ccc(C)o2)sc(C)c1C	-3	7.9µM*	-15%	-8%	-1
O=C(Nc1nc2n(n1)C(c1ccccc1)C=C(c1ccccc1)N2)c1ccc(Cl)c([N+](=O)[O-])c1 (stereo unspecified)	nt	nt	1%	?	nt
O=C(NCc1cccc(Cl)c1)c1oc(=O)c2ccccc2c1-c1ccccc1	nt	nt	2%	1%	nt
Cc1cc2c(s1)c1cnn(Cc3ccc(F)cc3)c(=O)c1n2C	nt	nt	nt	nt	6
COC(=O)[C@H]1[C@H]2C[C@@H]3c4[nH]c5cc(OC)ccc5c4CCN3C[C@H]2C[C@@H](OC(=O)c2cc(OC)c(OC)c(OC)c2)[C@@H]1OC	0	nt	-13%	?	nt
CC1(C)CCc2cc(S(=O)(=O)N3CCN(S(=O)(=O)c4c(F)cccc4F)CC3)ccc2O1	8	nt	0%	0%	-21
CCOc1ccc2c(c1)/C(=C(\C(Cl)=C(Cl)Cl)[N+](=O)[O-])N2	0	1%	?	?	nt
COCCOC(=O)c1c(C)nc(SCC(=O)Nc2ccc(OC)cc2)c(C#N)c1-c1ccco1	1	4%	9%	6%	nt
Cc1cc(/C=C(\C#N)c2nc3ccccc3[nH]2)c(C)n1C	1	9%	-18%	-11%	nt
CCC1CCCCN1C(=O)CSc1n[nH]c(-c2ccccc2)n1 (stereo unspecified)	nt	nt	4%	4%	nt
CN1CCOc2ccc(S(=O)(=O)N3CCN(S(=O)(=O)c4c(F)cccc4F)CC3)cc21	nt	nt	nt	nt	4
Cc1cc2c(s1)c1cnn(-c3ccccc3)c(=O)c1n2C	0	nt	-1%	4%	3
COc1ccc(NC(=O)CCCc2nnc3n(C(C)C)c(=O)c4sccc4n23)cc1Cl	nt	nt	-4%	-7%	nt
O=C(Cc1ccccc1)NC(CSSCC(NC(=O)Cc1ccccc1)C(=O)O)C(=O)O (stereo unspecified)	0	nt	5%	-18%	nt
Cc1ccc2c(=O)cc(C(=O)Nc3ccc(S(=O)(=O)N4CCCCC4C)cc3)oc2c1C (stereo unspecified)	nt	nt	-1%	2%	nt
O=C(Cn1nnc(-c2ccccc2)n1)N1CCN(S(=O)(=O)c2ccc(Cl)cc2)CC1	-3	2.5µM*	-2%	0%	3
SMILES	IL2 activator	PKM2 act	Vif-APOBEC3G blk	Vif-APOBEC3F blk	HeLa viability
CCOC(=O)C1(Cc2cccc(OC)c2)CCCN(C(=O)CNC(C)=O)C1 (stereo unspecified)	-2	-4%	0%	9%	nt
Fc1ccccc1Cn1nnc2c(-n3ccnc3)ncnc21	-3	1.1µM*	0%	-2%	0
Cc1ccc2c(CC(=O)N(Cc3ccc(N(C)C)cc3)Cc3ccco3)coc2c1C	nt	nt	-2%	-8%	nt
CCC(C)(C)n1nnnc1C(c1ccccc1OC)N1CCN(C(=O)c2ccco2)CC1 (stereo unspecified)	-3	1%	-5%	?	nt
O=S(=O)(NCC1CN(S(=O)(=O)c2c(F)cccc2F)C1)c1ccc2c(c1)OCCO2	-4	nt	5%	1%	-6
Cc1ccc(NC(=O)c2ccc(NC(=O)N3CCSc4ncccc43)cc2)c(Cl)c1	nt	nt	-8%	-6%	nt
COc1cc2c(cc1OCc1ccccc1)/C(=C/C(=O)OCc1ccccc1)OC2	0	nt	nt	nt	nt
O=S(=O)(c1ccc2c(c1)OCCO2)N1CCN(S(=O)(=O)c2c(F)cccc2F)CC1	nt	nt	nt	nt	?
O=S(=O)(c1ccc(Cl)cc1)N1CCN(S(=O)(=O)c2ccc3c(c2)OCCO3)CC1	nt	nt	nt	nt	?
N#Cc1ccc(S(=O)(=O)N2CCN(S(=O)(=O)c3ccc4c(c3)OCCO4)CC2)cc1	nt	nt	nt	nt	-12
Cc1nnc2sc(SCC(=O)Nc3nccs3)nn2c1=O	0	1.4µM*	1%	3%	0
COc1ccc(CCNC(=O)C(C)n2c(=O)cc(C(F)(F)F)c3c(C)nn(C)c32)cc1OC (stereo unspecified)	nt	nt	0%	1%	nt
Cc1cc2c(s1)c1cnn(Cc3ccccc3Cl)c(=O)c1n2C	nt	nt	nt	nt	2
O=S(=O)(c1c(F)cccc1F)C1CCN(S(=O)(=O)c2ccc3c(c2)OCCO3)CC1	-2	nt	2%	-4%	-9
COc1ccc(-c2nc(CSc3nncn4c3cc3oc(C)cc34)c(C)o2)cc1	nt	nt	0%	?	nt
COc1cccc(Cn2c(CNS(=O)(=O)c3ccc(F)c(Cl)c3)nc3cccnc32)c1	nt	nt	3%	-2%	nt
Cn1c(SCCCC(=O)c2ccc(F)cc2)nnc1-c1ccncc1	-1	-12%	-3%	4%	nt
COc1cc(C2=NOC(C(=O)Nc3cc(C)on3)C2)cc(OC)c1OC (stereo unspecified)	0	2%	0%	2%	nt
C=C(C)Cn1c2ccc(NC(=O)NCCc3cccs3)cc2c(=O)n1C	0	nt	2%	nt	nt
Cc1oc(=O)c(NC(=O)c2ccc(Cl)cc2)cc1C(=O)c1ccccc1	-1	6.3µM*	?	-10%	2
FC(F)(F)c1ccccc1NC(=S)NN=C1CCCCCC1	-1	-18%	?	6.3µM*	nt
O=S(=O)(c1ccc2c(c1)OCCO2)N1CCCN(S(=O)(=O)c2c(F)cccc2F)CC1	0	nt	-6%	-1%	-13
CCOC(=O)c1c(NC(=O)/C=C/c2ccc(C)o2)sc(C)c1C	-3	-3%	0%	-3%	nt
Cc1cc(N2CCN(S(=O)(=O)c3ccc(Br)cc3)CC2)n2ncnc2n1	0	3%	0%	3%	nt
CN(C)c1ccc(/C=C/N2C=CCc3c2ccc2ccccc32)cc1	nt	nt	9%	nt	nt
O=S(=O)(c1ccc(F)cc1)N1CCN(S(=O)(=O)c2ccc3c(c2)OCCO3)CC1	0	nt	-6%	-8%	10
O=C1CN(S(=O)(=O)c2ccc3c(c2)OCCO3)CCN1S(=O)(=O)c1c(F)cccc1F	nt	nt	nt	nt	-13
CCCc1cc(F)c(S(=O)(=O)N2CCN(S(=O)(=O)c3ccc4c(c3)OCCO4)CC2)cc1F	nt	nt	nt	nt	-1

Source: PubChem
